Screening results (PubChem BioAssay)
GLD-1 TGE inh: GLD-1/TGE RNA complex disruptors, primary screen, biochemical, fluorescence polarization; purified GLD-1 + fluorescein TGE RNA; inhibition, % at 5.96 µM; 320,000 tested, 0.44% active;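 active = percent inhibition above a per-plate cutoff, the plate mean of test compounds plus 3 SD, cut at about 30% in these data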;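 note: 0% = DMSO wells with GLD-1 and probe and 100% = wells lacking GLD-1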
Keap1-Nrf2 PPI: Keap1-Nrf2 protein-protein interaction inhibitors, primary screen, biochemical, fluorescence polarization, single point. Kelch-like ECH-associated protein 1 (Homo sapiens), Q14145. inhibition, % at 9.4 µM. Keap1 Kelch-Nrf2 peptide fluorescence polarization, 1536-well. 340,000 tested, 0.15% active; in the data active = inhibition above about 12%; inconclusive = no clear call, values can overlap the other calls; inactive = below about 7.3%;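 note: human Keap1 Kelch domain with fluorescein labeled Nrf2 9mer peptide probe; 0% = neutral control wells and 100% = peptide positive control; higher means more block of Keap1 binding to Nrf2 peptide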
Target sequence (Q14145 whole entry, looked up, the tested form may be a part): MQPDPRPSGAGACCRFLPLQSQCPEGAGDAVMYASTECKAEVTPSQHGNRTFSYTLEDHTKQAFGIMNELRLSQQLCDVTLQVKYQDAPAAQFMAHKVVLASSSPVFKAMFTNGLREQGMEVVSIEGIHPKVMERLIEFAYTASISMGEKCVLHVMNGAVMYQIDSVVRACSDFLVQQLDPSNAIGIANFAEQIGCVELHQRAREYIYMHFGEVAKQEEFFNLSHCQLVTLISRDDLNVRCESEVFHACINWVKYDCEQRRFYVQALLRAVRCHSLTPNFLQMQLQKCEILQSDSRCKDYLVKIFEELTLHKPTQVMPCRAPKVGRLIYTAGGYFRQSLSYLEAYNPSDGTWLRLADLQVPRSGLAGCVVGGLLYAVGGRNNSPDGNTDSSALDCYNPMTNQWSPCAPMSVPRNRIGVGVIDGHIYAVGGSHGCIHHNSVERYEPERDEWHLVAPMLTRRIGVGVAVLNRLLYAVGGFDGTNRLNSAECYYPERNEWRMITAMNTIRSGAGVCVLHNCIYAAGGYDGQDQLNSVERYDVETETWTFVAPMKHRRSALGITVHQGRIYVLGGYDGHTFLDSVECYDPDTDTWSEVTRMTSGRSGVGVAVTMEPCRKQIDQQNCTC
LANA DNA inh: inhibitors of KSHV C-LANA binding to DNA, primary screen, biochemical, fluorescence polarization, FAM-LBS DNA, MBP-C-LANA, single point; 340,000 tested, 0.078% active; inhibition, % at 9 µM; Kaposi's sarcoma herpesvirus LANA C-terminal domain (residues 932-1162) DNA binding;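 active = highest replicate inhibition at or above 60% at 9 µM, even if other replicates fall short; inactive = all replicates below 60% inhibition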;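 note: 0% = neutral control wells and 100% = 4 µM acridine orange control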
Bcl-xL primary: inhibitors of human Bcl-xL, primary screen, biochemical, fluorescence polarization, HTS. GST-Bcl-xL / FITC-Bim BH3 peptide fluorescence polarization. inhibition, % at 10.9 µM. 320,000 tested, 0.7% active. AID 2129, 2009;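 active = inhibition above the mean of all tested compounds plus 3 SD, cutoff set per campaign, cut at about 30% in these data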;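 note: 0% = DMSO wells and 100% = unlabeled Bim-BH3 peptide competitor; inhibitors lower millipolarization by displacing the labeled peptide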
eLon inh: inhibitors of E. coli Lon protease, primary screen, biochemical, fluorescence polarization; 360,000 tested, 0.42% active; purified E. coli Lon protease; inhibition, % at 7.94 µM; in the data active = inhibition above about 13%, passing the limit was not always enough;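 note: 0% = enzyme with probe and DMSO and 100% = no enzyme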
MEX-5 binding: MEX-5 zinc finger RNA-binding disruptors – biochemical, C. elegans, fluorescence polarization, MLPCN library, primary screen; Zinc finger protein mex-5 (Caenorhabditis elegans), Q9XUB2; MEX-5/FITC-TCR2 RNA binding; hits give low values; activity score (negative = inhibition of binding), % at 10 µM; 300,000 tested, 0.38% active; AID 1832, 2009;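 active = inhibition past about -25% in most replicates, and total fluorescence under double the plate's negative control median, limit read from the data; inconclusive = replicates evenly split on the limit, or fluorescence at least double controls; inactive = too little inhibition in most replicates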;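 note: 0% = DMSO and -100% = 5 µM competing unlabeled TCR2 RNA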
E coli Lon conf: E. coli Lon protease inhibitor retest, confirmation, biochemical, fluorescence polarization | shares compounds with eLon inh | 1,400 tested, 31% active | inhibition, % at 7.94 µM | AID 602230, 2012 | purified E. coli Lon; in the data active = inhibition above about 16%;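 note: 0% = enzyme with probe and DMSO and 100% = no enzyme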
Numbers without * were called inactive; ? = inconclusive; · = no result given; + = active, no number; ! = not confirmed by another sample. In the library only some 1.2% were active in any assay of this set; here they are far more common.

SMILES | GLD-1 TGE inh | Keap1-Nrf2 PPI | LANA DNA inh | Bcl-xL primary | eLon inh | MEX-5 binding | E coli Lon conf
O=C1NCCN(Cc2cccc(Oc3ccccc3)c2)C1CC(=O)N1CCCO1 (stereo not given) | 2.4 | 1.7 | -0.6 | 3.6 | -3.9 | 3.8 | ·
CC[C@H](C)/C=C(C)/C=C/c1cc2c(cn1)C(=O)[C@@](C)(OC(C)=O)C(O)=C2Cl | · | · | · | · | -9.3 | · | ·
COc1ccc(S(=O)(=O)N2CN(Cc3ccco3)c3nc4ccccc4nc32)cc1 | 7.8 | -5.5 | 0.0 | 9.1 | 28.0* | -0.2 | -10.6
Cc1nc(N(C)C)c2sc(=S)n(Cc3ccccc3)c2n1 | 2.5 | 0.3 | 0.8 | 6.4 | 8.6 | 0.8 | ·
CC(C)c1cc(C(=O)N/N=C/c2c[nH]c3ccccc23)n[nH]1 | -1.4 | -5.1 | 0.6 | 5.8 | 24.8* | -1.4 | -7.6
Cc1cc(CN(C)C(=O)c2cc(COc3ccc(F)cc3Cl)on2)n[nH]1 | -3.3 | -3.2 | -0.4 | 6.5 | 31.8* | 0.0 | -4.1
CCOc1cc(C(c2c(O)nc(SC)[nH]c2=O)c2c(O)nc(SC)[nH]c2=O)ccc1O | 68.5* | · | · | 83.8* | 48.6* | -21.3 | 41.1*
COc1cc([N+](=O)[O-])ccc1NC(=O)CN1CCc2cc(OC)c(OC)cc2C1 | · | -4.1 | -2.7 | · | 42.3* | 0.7 | 5.8
CC1CCN(c2ccc3nnc(CCC(=O)Nc4cccc(F)c4)n3n2)CC1 | 5.8 | -0.2 | 0.7 | 0.9 | -1.0 | -0.1 | ·
COc1cc(OC)c2ccc(=O)oc2c1C(CC(=O)N1CCCC1)c1ccc2c(c1)OCO2 (stereo not given) | 6.9 | 2.2 | 5.1 | 8.0 | -13.5 | -5.8 | ·
Nc1ccc(S(=O)(=O)c2ccc(NC(=O)c3cccnc3)cc2)cc1 | · | -2.6 | 10.2 | · | 10.6 | · | ·
O=C(CCN1C(=O)S/C(=C/c2ccccc2)C1=O)Nc1ccc(O)c(C(=O)O)c1 | -4.1 | -2.3 | -1.5 | 4.9 | -12.0 | -3.0 | ·
CCCCN(C(=O)NC(=O)Nc1ccccc1OC)S(C)(=O)=O | -10.5 | -4.1 | 0.8 | 2.0 | 19.8* | 1.8 | 5.4
Cc1c(C)n(C)c2ccc(C(=O)NCCCN3CCCC3)cc12 | -1.2 | -5.6 | -0.1 | 6.0 | -4.1 | -4.2 | ·
O=S(=O)(c1cccs1)N1CN(Cc2cccs2)c2nc3ccccc3nc21 | 2.9 | -5.5 | 0.6 | 2.3 | 17.8* | -2.1 | -33.7
COc1cccc(/C=N/NC(=O)c2ccc(=O)n(C)c2)c1OC | -0.3 | 2.3 | -1.2 | -1.2 | 22.4* | 0.3 | 3.6
Cc1cc(C=O)c(O)cc1O | -3.5 | 0.2 | 1.4 | 2.1 | 37.2* | -1.1 | -5.1
CN(C)S(=O)(=O)c1ccc(Cl)c(C(=O)NNC(=O)Cc2nc3ccccc3n2C)c1 | 12.9 | -2.4 | 0.1 | 2.0 | + | · | 3.3
CCN(CC)S(=O)(=O)c1cc(NC(=O)[C@@H](NC(N)=O)C(C)C)ccc1C | -7.2 | -4.0 | 1.2 | -1.8 | 17.1* | 2.4 | -3.1
CC(NC(=O)c1ccccc1Cl)c1ccc(-n2ccnc2)cc1 (stereo not given) | 0.8 | -1.7 | -1.7 | 1.9 | 1.8 | 2.0 | ·
COc1ccc([C@H]2C[C@@H](n3cc(COC(=O)c4ccccc4)nn3)[C@H](O)CN2Cc2cccs2)cc1 | · | · | · | · | 5.2 | · | ·
COc1ccccc1-c1ccc2c(c1)C(C)(Cc1ccc(F)c(Cl)c1)C(=O)N2 (stereo not given) | · | · | · | · | 16.0* | · | -7.9
COC/C=C/C1=CC2=CC(=O)C(C)(OC(=O)c3cnc4ccccc4n3)C(=O)C2=CN1c1cccc(C#N)c1 (stereo not given) | 17.7 | · | · | 14.1 | · | -4.0 | ·
O=C(O)CC(NNC(=O)c1ccccc1)C(=O)Nc1cccc([N+](=O)[O-])c1 (stereo not given) | 4.1 | -2.3 | 0.5 | -1.6 | 16.3* | -2.5 | 12.0
Cc1nonc1C(=O)N/N=C/c1ccc(O)c(O)c1 | -8.8 | -7.9 | 0.4 | 1.8 | 4.2 | -5.3 | ·
SMILES | GLD-1 TGE inh | Keap1-Nrf2 PPI | LANA DNA inh | Bcl-xL primary | eLon inh | MEX-5 binding | E coli Lon conf
Cc1ccc(S(=O)(=O)N2CCCCC2)cc1NC(=O)COC(=O)CN1C(=O)NC2(CC(C)CC(C)(C)C2)C1=O (stereo not given) | · | 2.5 | 0.0 | · | -4.1 | · | ·
c1cncc(Nc2c3ccccc3nc3ccccc23)c1 | 10.6 | -1.8 | 22.7 | 7.9 | 25.1* | 3.4 | -5.3
Cc1cc(=O)n(CC(=O)NCCN2CCOCC2)c2c1c(C)nn2-c1ccccc1 | -0.2 | -1.3 | -0.8 | 2.0 | 16.6* | 2.1 | -0.7
CCCCNC(=O)C1(C)CCCCN1C(=O)c1c(Cl)cccc1Cl (stereo not given) | · | · | · | · | -1.2 | · | ·
C/C(N)=C(/C#N)C(=O)COC(=O)C1Cc2ccccc2CN1S(C)(=O)=O (stereo not given) | 6.3 | 0.7 | -1.4 | 0.0 | 16.0*! | 1.2 | 1.8
COc1ccc(N/N=C(/C#N)S(=O)(=O)c2nsc(C)c2C#N)cc1 | 2.3 | -3.1 | -0.2 | 8.1 | 6.2 | -2.2 | ·
Cc1cc2cc(CN3C(=O)c4ccccc4C3=O)ccc2n1C | 17.1 | -3.6 | 0.7 | 10.0 | 24.5* | 0.2 | 14.0
Cc1cccc(C(=O)NC2CCN(CC(=O)NCc3ccccc3F)CC2)c1 | 0.1 | -9.5 | 1.4 | 6.0 | -6.0 | 0.3 | ·
CC(=O)n1c2ccccc2c2ccccc21 | 2.7 | -0.7 | 2.6 | 0.3 | 3.4 | -2.1 | ·
O=C(O)CCN1C(=O)/C(=C/c2ccc(-c3nc4ccccc4s3)o2)SC1=S | -13.5 | -46.6 | 2.8 | 10.2 | -8.2 | ? | ·
Cc1ccc(C)c(OCC(=O)N2CCN(c3ncccn3)CC2)c1 | -0.6 | -2.7 | 0.3 | 4.6 | -20.5 | · | ·
Cc1ccc(S(=O)(=O)Nc2nc3ccccc3nc2NCc2ccco2)cc1C | 6.5 | 2.1 | 1.5 | 9.3 | -5.8 | -2.4 | ·
CC1=C(C(=O)N2CCCCCC2)CC(CC(=O)NCCN2CCOCC2)C(=O)N1CCC1=CCCCC1 (stereo not given) | · | · | · | · | -1.4 | · | ·
